Experimental data taken from PubChem BioAssay AID1508621 (National Center for Advancing Translational Sciences (NCATS), 2021).
Results filed as inconclusive are left out. Where a call stands in place of a potency, no number is given. Activity calls are given as the source filed them. The call rests on the fitted dose curve; in most records, active means well fitted inhibition curve with a large enough effect; inconclusive means small, poorly fitted or top-dose-only effect; inactive means no such curve, though single readings can be large or run the other way.

assay: Confirmatory qHTS for Identification of Small Molecule Inhibitors of Huntingtin Promoter Activity; conditions: HEK293 HTT promoter firefly luciferase reporter, 24 h; series mostly up to 57.5 µM; further: nearly all actives have a fitted effect of over 65% in size
Method in brief: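 HEK293 luciferase reporter cells, 2,500/well, cultured 24 h, then exposed to compounds at up to 57.5 uM final for 24 h at 37C. Firefly luciferase luminescence read; normalized to vehicle (0%) and zero RLU (-100%).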
Potency means the concentration at half of the fitted maximal effect.

Question: For `Cc1ccc2nc(-c3ccncc3)c(Nc3ccccc3C)n2c1`, which Potency is on record?
Answer: The Potency was “inactive”.

Question: For `CCC(=O)N1CCc2cc(S(=O)(=O)NCCC(=O)Nc3ccc(CC)cc3)ccc21`, which Potency is on record?
Answer: The Potency was “inactive”.

Question: For `CCc1ccc(NC(=O)Nc2cn(C)c(=O)c3ccccc23)cc1`, which Potency is on record?
Answer: The Potency was “inactive”.

Question: With `Cc1ccc(C)c(OCCCC(C)(C)C(=O)O)c1` as the compound, how does the Potency read?
Answer: Its Potency is “inactive”.

Question: With `Cc1ccc2nc(CSc3nnc(NC(=O)COc4ccccc4)s3)cc(=O)n2c1` as the compound, how does the Potency read?
Answer: The Potency was “inactive”.

Question: For `CC[C@@H]1C(=O)N(C)c2cnc(Nc3ccc(C(=O)NC4CCC(N5CCN(CC6CC6)CC5)CC4)cc3OC)nc2N1C(C)C` (stereo partly drawn), which Potency is on record?
Answer: Its Potency is “inactive”.

Question: For `Cc1cccc(C2C=C(c3ccc(F)cc3)Nc3nc4ccccc4n32)c1` (stereo not drawn), which Potency is on record?
Answer: The Potency was “inactive”.

Question: With `CCN(C(=O)CSc1nc(-c2ccccc2)no1)c1cccc(C)c1` as the compound, how does the Potency read?
Answer: Its Potency is “inactive”.

Question: For `CCOC(=O)c1ccc(N2C(=O)c3[nH]nc(-c4ccccc4)c3C2c2cccs2)cc1` (stereo not drawn), which Potency is on record?
Answer: The Potency was 13.5 µM (active).

Question: For `Cc1ccc(C)c(N2CCN(C(=O)c3nn(C)c4c3CS(=O)(=O)c3ccccc3-4)CC2)c1`, which Potency is on record?
Answer: The Potency was 23.9 µM (active).

Question: Which Potency does the source give for `CN(C)C(=O)COC(=O)Cc1ccc(OC(=O)c2ccc(N=C(N)N)cc2)cc1` here?
Answer: The Potency was “inactive”.

Question: For `O=C(C=Cc1ccc(CN(CCO)CCc2c[nH]c3ccccc23)cc1)NO`, which Potency is on record?
Answer: The Potency was “inactive”.

Question: For `Cc1ccc(S(=O)(=O)n2nc(-c3ccccc3)nc2NCc2ccccc2Cl)cc1`, which Potency is on record?
Answer: Its Potency is “inactive”.

Question: Which Potency does the source give for `CC(C)c1ccc(Cc2cnc(NC(=O)c3ccc4c(c3)CC(c3ccccc3)OC4=O)s2)cc1` (stereo not drawn) here?
Answer: Its Potency is 3.79 µM (active).

Question: Which Potency does the source give for `Cc1[nH]c2ccccc2c1CCNCc1ccc(C=CC(=O)NO)cc1` here?
Answer: Its Potency is “inactive”.

Question: Which Potency does the source give for `Cc1cc(Nc2sc(C(=O)c3ccc(F)cc3)c(N)c2C(=O)Nc2ccc(F)cc2)ccc1Cl` here?
Answer: Its Potency is 1.69 µM (active).

Question: For `CC(=O)c1ccc(NS(=O)(=O)c2ccc3[nH]c(=O)[nH]c3c2)cc1`, which Potency is on record?
Answer: Its Potency is “inactive”.

Question: For `Cc1cc(C)c(Cn2c3ccccc3c3cnn(CC(=O)N4CCCCC4)c(=O)c32)c(C)c1`, which Potency is on record?
Answer: The Potency was “inactive”.

Question: Which Potency does the source give for `COc1ccc(C(=O)Nc2cccc(-c3cn4ccsc4n3)c2)c(OC)c1` here?
Answer: Its Potency is “inactive”.

Question: Which Potency does the source give for `Cc1ccccc1C(=O)Nc1nc(-c2ccc(Br)cc2)ns1` here?
Answer: The Potency was “inactive”.

Question: With `Cc1ccccc1OCc1ccc(-c2nc(C#N)c(NCc3cccnc3)o2)o1` as the compound, how does the Potency read?
Answer: Its Potency is 19 µM (active).

Question: For `O=C(Nc1ccccc1)c1ccc(Cl)c(S(=O)(=O)Nc2ccccc2)c1`, which Potency is on record?
Answer: Its Potency is “inactive”.

Question: Which Potency does the source give for `CCN(Cc1ccccc1)C(=O)c1cc(-c2ccccc2)n[nH]1` here?
Answer: Its Potency is “inactive”.

Question: For `COc1ccc(N2CCN(C(=O)c3ccc4c(=O)n(CCc5ccc(OC)c(OC)c5)c(=O)[nH]c4c3)CC2)cc1`, which Potency is on record?
Answer: Its Potency is 12 µM (active).

Question: With `O=C(CCCCCCC(=O)Nc1ccccc1)NO` as the compound, how does the Potency read?
Answer: The Potency was “inactive”.

Question: Which Potency does the source give for `CCS(=O)(=O)c1ncc(Cl)c(C(=O)N(Cc2ccccc2)c2ccc(OC)cc2)n1` here?
Answer: The Potency was 10.7 µM (active).

Question: With `CN(C)c1ccc(Nc2nc(N)n(C(=O)c3c(F)cccc3F)n2)cc1` as the compound, how does the Potency read?
Answer: The Potency was “inactive”.

Question: With `CCS(=O)(=O)c1ncc(Cl)c(C(=O)NCc2ccc(OC)cc2)n1` as the compound, how does the Potency read?
Answer: Its Potency is 19 µM (active).

Question: With `O=C(C=Cc1cccc(S(=O)(=O)Nc2ccccc2)c1)NO` as the compound, how does the Potency read?
Answer: The Potency was “inactive”.

Question: For `O=C(Cc1ccccc1)Nc1cccc(-c2cn3cccnc3n2)c1`, which Potency is on record?
Answer: Its Potency is “inactive”.

Question: Which Potency does the source give for `COc1cc(C[C@@H](CO)[C@H](CO)Cc2ccc(O)c(OC)c2)ccc1O` here?
Answer: Its Potency is “inactive”.

Question: With `Cc1ccc(-n2ncc3c(N(C)Cc4ccccc4)ncnc32)cc1` as the compound, how does the Potency read?
Answer: The Potency was “inactive”.

Question: Which Potency does the source give for `Cc1ccc(CNC(=O)c2c(Nc3c(C)cccc3C)sc(C(=O)c3ccccc3)c2N)cc1` here?
Answer: The Potency was 9.53 µM (active).

Question: Which Potency does the source give for `COc1ccc(-c2nc(CSCC(=O)N3CCN(c4cc(Cl)ccc4C)CC3)c(C)o2)cc1` here?
Answer: The Potency was 9.53 µM (active).

Question: For `CC(C)OCc1cc(CN2CCN(c3cccc(C(F)(F)F)c3)CC2)c(O)c2ncccc12`, which Potency is on record?
Answer: Its Potency is 9.53 µM (active).

Question: For `CCOc1ccccc1C(=O)Nc1nc2c(s1)CC(C)CC2` (stereo not drawn), which Potency is on record?
Answer: The Potency was “inactive”.

Question: For `O=C(NCc1cccc(Cl)c1)C1CCCN(c2nn3cc(-c4ccc(F)cc4)nc3s2)C1` (stereo not drawn), which Potency is on record?
Answer: The Potency was 12 µM (active).

Question: Which Potency does the source give for `O=C(O)c1ccc2c(c1)N(Cc1ccc(F)cc1)C(=O)c1ccccc1S2=O` (stereo not drawn) here?
Answer: The Potency was “inactive”.
